# Screening data (PubChem)
# TRPML1 agonist: human mucolipin-1 channel agonism | AID 624414 | TRPML1-expressing cells, Ca2+ dye fluorescence, FDSS | 410,000 compounds, 0.12% hits | Q9GZU1 | activation, % (concentration not given with the values); in the data active = activation above about 50%; inconclusive = mostly about 30% to 49%
#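 TRPML1-DL cells, Tet-induced overnight (~16 h, 37 degrees C), loaded 45-90 min at room temperature with Ca8 no-wash calcium dye plus quencher. FDSS fluorescence: 10 s baseline, compound pin-transfer, 110 s agonist read, then EC80 54-4 (4uM final) and 110 s antagonist read.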
# TRPML1 inh: blocks the human TRPML1 channel | 390,000 compounds, 0.02% hits | Q9GZU1 | AID 624415 | activity change, negative = inhibition, % (no concentration beside the values) | TRPML1-inducible cells, Ca2+ dye fluorescence, FDSS; stronger effect = lower value; inhibition of EC80 agonist-evoked calcium signal; in the data active = activity change below about -50%; inconclusive = between about -30% and that limit;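 note: stimulus is agonist 54-4 at its EC80 concentration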
#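 Tet-induced TRPML1-DL cells loaded with Ca8 no-wash calcium dye were read kinetically on FDSS. Compound addition was followed by EC80 agonist 54-4 (4 uM final); inhibition was read over 110 s.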
# D3 antag: antagonists of human D3 dopamine receptor | P35462 | D3R cells, DiscoveRx beta-arrestin luminescence, antagonist mode; stronger effect = lower value | max response, negative = inhibition, % | 360,000 compounds, 2.5% hits | AID 652054; in the data active = max response below about -50%; inconclusive = no clear call, values can overlap the other calls
# Target sequence (P35462 whole entry, looked up): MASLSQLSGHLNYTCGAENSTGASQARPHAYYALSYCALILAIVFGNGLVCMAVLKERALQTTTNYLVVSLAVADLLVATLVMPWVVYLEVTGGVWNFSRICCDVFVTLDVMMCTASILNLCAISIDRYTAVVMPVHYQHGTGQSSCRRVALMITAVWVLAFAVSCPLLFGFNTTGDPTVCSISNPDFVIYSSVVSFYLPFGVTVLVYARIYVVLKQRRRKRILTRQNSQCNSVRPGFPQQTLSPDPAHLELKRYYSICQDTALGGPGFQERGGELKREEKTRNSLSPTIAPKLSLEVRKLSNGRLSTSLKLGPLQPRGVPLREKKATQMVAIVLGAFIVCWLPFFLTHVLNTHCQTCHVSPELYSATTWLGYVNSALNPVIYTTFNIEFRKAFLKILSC
#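 Cells plated overnight at 1500 cells/well, then exposed to library compounds with dopamine controls for 90 minutes at 37 degrees C. DiscoveRx reagent added for 30–60 minutes at room temperature; luminescence read, quantitative HTS format.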
# D3 ag: activates the human D3 dopamine receptor | P35462 | D3R DiscoveRx beta-arrestin cells, luminescence, 90 min | max activation, % | 410,000 compounds, 0.58% hits; in the data active = max activation above about 30%
#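 Cells at 1500/well, incubated overnight, then treated with pinned compounds (dopamine as control) for 90 min at 37 degrees C. DiscoveRx reagent added for 30 - 60 minutes at room temperature; luminescence read.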
# A number is an active result; . = inactive; ? = inconclusive; / = no result given. Shown are actives, neighbours in structure and some others; about 2.9% of the full set was active somewhere.
SMILES,TRPML1 agonist,TRPML1 inh,D3 antag,D3 ag
CC1CCN(C(=O)C2COc3ccccc3C2)CC1 (stereo not given),.,.,/,.
CC1=CC(=O)C=C(C)C1=NOS(=O)(=O)c1ccccc1,.,.,-56.1,.
COc1ccccc1OCCCCN1CCC(C)CC1,.,.,?,.
COCc1cccc(-c2csc(C(C)(O)c3cccc(F)c3)n2)c1 (stereo not given),.,/,-90,.
COc1ccccc1C(c1nnnn1Cc1ccccc1)N1CCN(c2nc3ccccc3s2)CC1 (stereo not given),.,.,.,.
CC1CCCN(c2nc(-c3cccnc3)nc3scc(-c4ccccc4)c23)C1 (stereo not given),.,.,.,34
COc1cc(OC)cc(-c2c(-c3cccs3)c3cc(-c4ccn[nH]4)ccc3n2C)c1,.,.,.,37.2
COc1cc(OC)nc(Nc2nc(C(N)CCc3ccccc3)cs2)n1 (stereo not given),.,/,.,34.1
c1ccc(CC2=NCCN2)cc1,.,.,.,.
CCCOc1ccccc1-n1sc2c(c1=S)-c1cc(OC)cc3c1N(C(=O)C3=O)C2(C)C,.,.,-57,.
Cc1cc(F)ccc1-c1cc(C(=O)NCC2CCCCC2)[nH]n1,.,/,.,.
CN1CCCC1CCOC(C)(c1ccccc1)c1ccc(Cl)cc1 (stereo not given),.,.,-101,/
CCc1ccc(CN(C(=O)c2ccco2)C2CCS(=O)(=O)C2)cc1 (stereo not given),.,.,.,.
COCCNC(=O)C1CCCN(C(=O)c2ccc3ccccc3n2)CC1 (stereo not given),.,/,.,54
Cc1ccc(NC(=O)CN2CCC(C(=O)c3ccc4c(c3)OCCO4)CC2)cc1,.,.,-52,.
O=C(/C=C/c1ccccc1)Nc1ccc(CN2CCOCC2)cc1,.,.,.,.
Cn1c(SCCN2CCCCC2)nnc1-c1ccccc1Br,.,.,-63,.
CC(=NNC(=S)N1CCCCCC1)c1cccc2cccnc12,.,.,-71,.
CCOc1cc(-c2ccc3c(c2)OCO3)cc(=[O+]CC)c2c(C)oc(C)c12,.,/,/,/
COc1ccc2cc3cc(C(=O)NCCN4CCc5ccccc5C4)sc3nc2c1,.,.,-93,.
O=c1[nH][nH]c(C(F)(F)F)c1C=Nc1ccccc1,.,.,-54,.
O=C(O)c1cc(O)c2c(c1)[C@@H]([C@H]1c3cc(C(=O)O)cc(O)c3C(=O)c3c(O[C@@H]4O[C@H](CO)[C@@H](O)[C@H](O)[C@H]4O)cccc31)c1cccc(O[C@@H]3O[C@H](CO)[C@@H](O)[C@H](O)[C@H]3O)c1C2=O,.,.,-50,.
CS(=O)(=O)N1CCN(/[N+]([O-])=N/Oc2ccc([N+](=O)[O-])cc2[N+](=O)[O-])CC1,.,.,/,/
CCN(CC)CCOC(=O)c1ccc(NC(=O)CCCN2C(=O)S/C(=C/c3ccc(OC)cc3)C2=S)cc1,.,.,-82.7,.
O=c1oc2ccc(Br)cc2cc1-c1nc2c(s1)CCc1ccccc1-2,.,/,/,/
SMILES,TRPML1 agonist,TRPML1 inh,D3 antag,D3 ag
COC(=O)[C@]12CCCCC=C1N(CCc1ccc(OC)c(OC)c1)C(=O)[C@H](CC(=O)NCCc1ccccc1OC)C2,/,/,.,.
CC1CCN(CCCCOc2ccccc2-c2ccccc2)CC1,.,.,-99,.
CCN(CC)CCOC(=O)c1ccc(NC(=O)/C=C/c2cccs2)cc1,.,.,-101,.
Cc1ccc(OCCn2ccnc2)c(C)c1,.,.,.,.
O=C(NCc1ccccc1CN1CCCC1)c1ccc(Cl)c(S(=O)(=O)N2CCCC2)c1,.,.,-50.2,.
Cc1ccc(S(=O)(=O)N2CCN(c3nc(-n4c(=O)[nH]c5ccccc54)nc4ccccc34)CC2)cc1,.,/,/,/
O=S(=O)(c1ccccc1)N(Cc1nc(-c2ccccc2)no1)C1CCCCC1,.,.,-53,.
FC(F)(F)Oc1ccccc1C(c1nnnn1-c1ccc2c(c1)OCCO2)N1CCN(C/C=C/c2ccccc2)CC1 (stereo not given),.,/,-57.2,.
CCCN1CNc2c(c(=O)[nH]c(=S)n2CCc2ccc(C)c(C)c2)C1,.,/,/,/
CCCCC(c1nnnn1C1CCCC1)N1CCN(C2CCCCC2)CC1 (stereo not given),.,.,-60,.
O=C(NCC1COc2ccccc2O1)c1ccc(Cl)c(S(=O)(=O)N2CCOCC2)c1 (stereo not given),.,.,.,.
COc1cccc(OCc2cc(C3Nc4ccccc4C(=O)N3c3ccccc3)ccc2OC)c1 (stereo not given),.,/,/,/
CCCN(CCC)C(=S)NC(=O)c1ccc(Cl)cc1Cl,.,.,-182,.
COc1ccc(-c2csc(NC(=O)c3cccc(S(=O)(=O)N4CCN(C)CC4)c3)n2)cc1,.,.,-51.3,.
Cc1oc(-c2ccc(Cl)cc2)nc1CN1CCCC(C(=O)NCc2ccc(Cl)cc2)C1 (stereo not given),.,.,/,.
Cc1ccc(C)c(N2CCN(C(=O)CCc3nc(-c4ccccc4C)no3)CC2)c1,.,.,.,.
CCOC(=O)C1CCN(C(=O)Cn2nc(CC)n3c(cc4occc43)c2=O)CC1,.,.,/,.
O=C(CSc1ccccn1)Nc1ccc(NC(=O)CSc2ccccn2)cc1,.,.,.,.
Cc1ccc(Cl)cc1N(C)C(=O)c1sc2nc3n(c(=O)c2c1C)CCCC3,.,.,/,.
COCCN(C(=O)COC(=O)c1cnc(C)cn1)c1c(N)n(Cc2ccccc2)c(=O)[nH]c1=O,.,.,-77,.
CCCCn1cc(S(=O)(=O)c2ccccc2)c(=O)c2cc(F)c(N3CCC(C)CC3)cc21,.,.,/,.
Cc1cccc(N2CCN(c3ncnc4onc(C)c34)CC2C)c1 (stereo not given),.,.,/,.
CC1(C)S[C@@H]2[C@H](NC(=O)Cc3ccccc3)C(=O)N2[C@H]1C(=O)O (tested in a mixture with another compound),/,/,/,.
COc1cc(OC)c(NS(=O)(=O)c2c(C(=O)N3CCC(C)CC3)c(C)n(C)c2C)cc1Cl,.,.,/,.
COc1ccc(C2N(c3cc(Cl)ccc3OC)C(=O)C3CCCN32)cc1 (stereo not given),.,.,.,.
SMILES,TRPML1 agonist,TRPML1 inh,D3 antag,D3 ag
Cc1cc(OCc2ccccc2)ccc1/C(O)=C1/C(=O)C(=O)N(Cc2cccnc2)C1c1ccncc1 (stereo not given),.,.,.,.
CCN(CC)CCCNC(=O)Cn1ncn2cccc2c1=O,.,.,-73,.
CC1CCN(CC(=O)N2CCc3ccccc32)CC1,.,.,-57.6,.
Cc1cc(NC(=O)COC(=O)c2ccccc2OCCOc2ccccc2)ccc1Br,.,/,/,/
COc1ccc(CNCC(O)COCc2cccs2)cc1 (stereo not given),.,.,.,.
COc1ccc(C2=C(C)C(N3CCC(C(=O)NCc4ccco4)CC3)=NS2(=O)=O)cc1,.,.,/,.
NS(=O)(=O)c1ccc(N=Nc2c(-c3ccccc3)[nH]n(-c3nc(-c4ccccc4)cs3)c2=O)cc1,.,.,-65.9,.
O=C(NC1CCCCC1)N1CCCCCC1,.,.,.,.
CC(CCc1ccccc1)NCC(O)COc1ccccc1 (stereo not given),.,.,-64.5,.
N#C/C(=C/c1ccc(-c2cccc([N+](=O)[O-])c2)o1)C(=O)Nc1nc(-c2cccs2)cs1,.,.,.,.
CC(=O)SCC(=O)N=c1sc2cc(F)ccc2n1C,.,.,.,45.8
COc1ccc(CN2C(=O)N(c3ccc(F)cc3)C(=O)C2CC(=O)Nc2cc(OC)cc(OC)c2)cc1 (stereo not given),.,.,/,.
